From PMC7862700, “An all-to-all approach to the identification of sequence-specific readers for epigenetic DNA modifications on cytosine”

target: SPIB (Homo sapiens, UniProt Q01892 1-262); assay: DAPPL (digital affinity profiling via proximity ligation, sequencing); 10 mM Tris-HCl pH 7.5, 50 mM NaCl, 1 mM DTT, 4% glycerol, room temperature, 30 min; GST-TFs on glutathione beads, 16-mer random dsDNA library, 0.1% formaldehyde crosslink after washing; high values mean tight binding; settings: protein: recombinant; tags: N-terminal GST; dsDNA, one strand shown
Procedure, shortened: (§1)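 GST fusions of human transcription factors were expressed in yeast and captured with glutathione beads. Once given DNA barcodes and pooled alongside a tag-only sample, they were incubated for 30 min at room temperature with 200 nmole of a random double-stranded 16-mer DNA library in Tris/NaCl/DTT/glycerol buffer, then washed, crosslinked (0.1% formaldehyde), proximity-ligated, PCR-amplified and sequenced on an Illumina NextSeq500. The binding signal of each hexamer is its read frequency for a factor divided by its frequency for the tag-only sample.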

SPIB, sequence (Q01892 whole entry, the tested form may be a part): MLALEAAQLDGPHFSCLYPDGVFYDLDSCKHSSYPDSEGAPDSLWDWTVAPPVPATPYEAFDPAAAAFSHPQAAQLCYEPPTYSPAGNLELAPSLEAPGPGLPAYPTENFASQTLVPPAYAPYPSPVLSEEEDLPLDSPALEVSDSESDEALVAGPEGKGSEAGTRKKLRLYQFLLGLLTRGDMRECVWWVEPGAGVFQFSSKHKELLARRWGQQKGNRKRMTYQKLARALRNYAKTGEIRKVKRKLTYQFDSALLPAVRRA

Row | Sequence | binding signal
1 | CTACCC | 1.34 fold enrichment (6-mer frequency, TF over GST control)
2 | TTCAGT | 1 fold enrichment (6-mer frequency, TF over GST control)
3 | TGTACT | 1.21 fold enrichment (6-mer frequency, TF over GST control)
4 | CACTTG | 1.3 fold enrichment (6-mer frequency, TF over GST control)
5 | AAGCGG | 1.03 fold enrichment (6-mer frequency, TF over GST control)
6 | ATCATG | 1.14 fold enrichment (6-mer frequency, TF over GST control)
7 | ATAAAC | 1.19 fold enrichment (6-mer frequency, TF over GST control)
8 | TAATCC | 1.28 fold enrichment (6-mer frequency, TF over GST control)
9 | CCTTCA | 1.46 fold enrichment (6-mer frequency, TF over GST control)
10 | TCTCAA | 1.33 fold enrichment (6-mer frequency, TF over GST control)
11 | GGCTAG | 1.18 fold enrichment (6-mer frequency, TF over GST control)
12 | TAGGAA | 1.28 fold enrichment (6-mer frequency, TF over GST control)
13 | CACTGG | 1.11 fold enrichment (6-mer frequency, TF over GST control)
14 | TTATCA | 1.1 fold enrichment (6-mer frequency, TF over GST control)
15 | CATCAC | 1.11 fold enrichment (6-mer frequency, TF over GST control)
16 | GCCAAT | 1.07 fold enrichment (6-mer frequency, TF over GST control)
17 | ACACAA | 1.21 fold enrichment (6-mer frequency, TF over GST control)
18 | CACATA | 1.06 fold enrichment (6-mer frequency, TF over GST control)
19 | CTCATA | 1.48 fold enrichment (6-mer frequency, TF over GST control)
20 | TGATTT | 1.23 fold enrichment (6-mer frequency, TF over GST control)

target: T1, ELK3 (Homo sapiens, UniProt P41970 1-407); assay: as above; settings: protein: recombinant; tags: N-terminal GST; dsDNA, one strand shown
T1 sequence: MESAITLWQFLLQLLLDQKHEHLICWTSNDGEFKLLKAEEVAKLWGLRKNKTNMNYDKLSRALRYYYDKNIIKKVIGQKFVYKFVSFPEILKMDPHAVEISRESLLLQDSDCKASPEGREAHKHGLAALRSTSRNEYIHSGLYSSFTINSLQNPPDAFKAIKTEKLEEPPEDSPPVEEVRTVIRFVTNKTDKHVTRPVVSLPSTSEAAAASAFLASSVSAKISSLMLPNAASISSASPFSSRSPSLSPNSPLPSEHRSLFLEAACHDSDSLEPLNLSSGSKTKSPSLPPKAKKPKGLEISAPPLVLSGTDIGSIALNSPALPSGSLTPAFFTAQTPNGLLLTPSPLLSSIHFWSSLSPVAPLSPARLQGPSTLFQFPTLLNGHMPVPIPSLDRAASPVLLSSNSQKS
Procedure, shortened: as §1

Row | Sequence | binding signal
21 | CATAAC | 1.18 fold enrichment (6-mer frequency, TF over GST control)
22 | TATCCC | 1.56 fold enrichment (6-mer frequency, TF over GST control)
23 | TGTTAC | 1.53 fold enrichment (6-mer frequency, TF over GST control)
24 | ACCCAC | 1.24 fold enrichment (6-mer frequency, TF over GST control)
25 | TATTGC | 1.3 fold enrichment (6-mer frequency, TF over GST control)
26 | ATTGAA | 1.11 fold enrichment (6-mer frequency, TF over GST control)
27 | CGATAC | 1.14 fold enrichment (6-mer frequency, TF over GST control)
28 | CGCTAC | 1.28 fold enrichment (6-mer frequency, TF over GST control)
29 | CTGGTC | 1.09 fold enrichment (6-mer frequency, TF over GST control)
30 | GGAAGC | 1.77 fold enrichment (6-mer frequency, TF over GST control)
31 | CTTACG | 1.07 fold enrichment (6-mer frequency, TF over GST control)
32 | CATCCG | 2.5 fold enrichment (6-mer frequency, TF over GST control)
33 | TTTCAA | 1.33 fold enrichment (6-mer frequency, TF over GST control)
34 | TACATC | 1.74 fold enrichment (6-mer frequency, TF over GST control)
35 | CACAAC | 1.22 fold enrichment (6-mer frequency, TF over GST control)
36 | ATCCCA | 1.2 fold enrichment (6-mer frequency, TF over GST control)
37 | TGTCTC | 1.15 fold enrichment (6-mer frequency, TF over GST control)
38 | TACCGC | 1.13 fold enrichment (6-mer frequency, TF over GST control)
39 | ATGGCT | 1.28 fold enrichment (6-mer frequency, TF over GST control)
40 | TCTGGG | 1.28 fold enrichment (6-mer frequency, TF over GST control)

Row | Sequence | binding signal
41 | CTACCC | 1.31 fold enrichment (6-mer frequency, TF over GST control)
42 | TTCAGT | 1.02 fold enrichment (6-mer frequency, TF over GST control)
43 | TGTACT | 1.35 fold enrichment (6-mer frequency, TF over GST control)
44 | CACTTG | 1.26 fold enrichment (6-mer frequency, TF over GST control)
45 | AAGCGG | 1.11 fold enrichment (6-mer frequency, TF over GST control)
46 | ATCATG | 1.15 fold enrichment (6-mer frequency, TF over GST control)
47 | ATAAAC | 1.14 fold enrichment (6-mer frequency, TF over GST control)
48 | TAATCC | 1.35 fold enrichment (6-mer frequency, TF over GST control)
49 | CCTTCA | 1.16 fold enrichment (6-mer frequency, TF over GST control)
50 | TCTCAA | 1.43 fold enrichment (6-mer frequency, TF over GST control)
51 | GGCTAG | 1 fold enrichment (6-mer frequency, TF over GST control)
52 | TAGGAA | 1.03 fold enrichment (6-mer frequency, TF over GST control)
53 | CACTGG | 1.02 fold enrichment (6-mer frequency, TF over GST control)
54 | TTATCA | 1.17 fold enrichment (6-mer frequency, TF over GST control)
55 | CATCAC | 1.05 fold enrichment (6-mer frequency, TF over GST control)
56 | GCCAAT | 1.11 fold enrichment (6-mer frequency, TF over GST control)
57 | ACACAA | 1.19 fold enrichment (6-mer frequency, TF over GST control)
58 | CACATA | 1.17 fold enrichment (6-mer frequency, TF over GST control)
59 | CTCATA | 1.34 fold enrichment (6-mer frequency, TF over GST control)
60 | TGATTT | 1.11 fold enrichment (6-mer frequency, TF over GST control)
